Laboratory results reported in PubChem BioAssay (NCI).
The panel holds about 83,000 compounds, 20% with a hit somewhere; the sample as a whole holds those more often.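 Single-concentration screen, 48 h exposure, 96-well plates. Endpoint: percent growth. Below 10 = active.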 Unmarked numbers belong to inactive results. Activity calls are given as the source filed them.

How the values were obtained:
Assay in all cases: NCI-60 one-dose screen, 48 h (100 = growth as untreated, 0 = no growth, -100 = all killed)
Conditions in all cases: 10 µM unless noted
NCI-H23 lung = tested on: NCI-H23 lung
NCI-H226 lung = tested on: NCI-H226 lung
NCI-H322M lung = tested on: NCI-H322M lung
HOP-62 NSCLC = tested on: HOP-62 NSCLC
NCI-H460 lung = tested on: NCI-H460 lung
HOP-92 NSCLC = tested on: HOP-92 NSCLC
NCI-H522 lung = tested on: NCI-H522 lung
A549/ATCC NSCLC = tested on: A549/ATCC NSCLC
786-0 renal = tested on: 786-0 renal
COLO 205 colon = tested on: COLO 205 colon
DU-145 prostate = tested on: DU-145 prostate
K-562 leukemia = tested on: K-562 leukemia
MALME-3M melanoma = tested on: MALME-3M melanoma
MDA-MB-231 breast = tested on: MDA-MB-231 breast
RXF 393 renal = tested on: RXF 393 renal
SF-268 CNS = tested on: SF-268 CNS
SF-295 CNS = tested on: SF-295 CNS
SF-539 CNS = tested on: SF-539 CNS
UACC-257 melanoma = tested on: UACC-257 melanoma
M14 melanoma = tested on: M14 melanoma

| SMILES | growth (NCI-H23 lung) | growth (NCI-H226 lung) | growth (NCI-H322M lung) | growth (HOP-62 NSCLC) | growth (NCI-H460 lung) | growth (HOP-92 NSCLC) | growth (NCI-H522 lung) | growth (A549/ATCC NSCLC) | growth (786-0 renal) | growth (COLO 205 colon) | growth (DU-145 prostate) | growth (K-562 leukemia) | growth (MALME-3M melanoma) | growth (MDA-MB-231 breast) | growth (RXF 393 renal) | growth (SF-268 CNS) | growth (SF-295 CNS) | growth (SF-539 CNS) | growth (UACC-257 melanoma) | growth (M14 melanoma) |
| --- | --- | --- | --- | --- | --- | --- | --- | --- | --- | --- | --- | --- | --- | --- | --- | --- | --- | --- | --- | --- |
| COc1cc(C#Cc2ccc(=O)oc2C#Cc2ccccc2)cc(OC)c1OC | 64.8% | 76.6% | 103% | 102% | 84.7% | 112% | 18.2% | 95.7% | 83% | 23.6% | 65.7% | 4.76% (active) | 75.9% | 89% | 78.7% | 43.5% | 96.9% | 110% | 108% | 72.6% |
| N#C/C(=C\c1ccc(Cl)cc1Cl)C(=O)Nc1ncc(Cc2ccc(Cl)c(Cl)c2)s1 | 91.8% | 93.4% | 76.4% | 82.9% | 101% | 70.7% | 79.1% | 89.3% | 93.2% | 112% | 99.3% | 25.5% | 93% | 97.1% | 113% | 84% | 89.9% | 85.6% | 93.2% | 53.8% |
| COc1cccc(/C=C/C(=O)c2cc3c(N)c(C(=O)Nc4ccccc4C)sc3nc2C)c1 | 70.4% | 69.2% | 80.5% | 67.7% | 32.2% | 74.1% | -7.9% (active) | 62.9% | 9.79% (active) | 92.2% | 8.15% (active) | 12.9% | 78.6% | 52.8% | -10.2% (active) | 28.9% | 74% | 50.9% | 83.2% | 47.5% |
| Cn1cc(-c2csc(-c3cn(C(=O)OC(C)(C)C)c4ccccc34)n2)c2ccnc(Cl)c21 | 57.1% | 46.4% | 85.3% | 72.4% | 22.4% | 58.5% | 50% | 26.8% | 67.2% | 39.8% | 74.1% | 68.1% | 90% | 38.3% | 63.6% | 71.8% | 62.4% | 68.3% | 59.5% | 79% |
| CC(=O)c1cc(-c2ccccc2N)n(-c2ccc3c(c2)OCO3)c1C | 43.4% | -0.426% (active) | 31.6% | 30.6% | 2.71% (active) | 38.8% | 18.4% | 19.5% | 23.9% | – | 9.47% (active) | 5.63% (active) | 48.7% | 21.3% | 39.7% | 31.5% | -10% (active) | -0.915% (active) | 76.6% | 10% |
| Cc1cscc(C)c1=S | 77.2% | 103% | 87% | 99.6% | 48.7% | 108% | 50.8% | 88.1% | 103% | – | 4.23% (active) | 96% | 96.1% | 97.8% | 71.2% | 95.7% | 76% | 96.9% | 89% | 93.1% |
| N#Cc1c(-c2ccccc2)nc2c(c(-c3ccccc3)nn2-c2ccccc2)c1-c1ccc(N2CCOCC2)cc1 | 96.9% | 92.7% | 92.3% | 95.3% | 92.5% | 85.8% | 92% | 77.2% | 86.3% | 79.6% | 91.5% | -20% (active) | 104% | 97.3% | 95% | 104% | 107% | 93.7% | 101% | 92.3% |
| CN1CCN(Cc2ccc(NC(=O)c3cncc(C#Cc4cnn5ccccc45)c3)cc2C(F)(F)F)CC1 | -43.9% (active) | -11.6% (active) | -2.81% (active) | -15.4% (active) | -22.5% (active) | -7.15% (active) | -14.7% (active) | 4.64% (active) | 4.29% (active) | -33.6% (active) | 4.16% (active) | 1.13% (active) | -61.3% (active) | -7.64% (active) | -44.8% (active) | -32.8% (active) | 20.7% | -58.4% (active) | 11% | -39.6% (active) |
